Bioassay records as filed in PubChem BioAssay.
proKLK7 act: proKLK7 (human) activation, primary screen; P49862; purified proKLK7, EDANS-DABCYL substrate fluorescence; 100% is mature enzyme control, 0% vehicle; activation, % at 7 µM; 370,000 compounds, 0.9% hits;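 active means activation above the mean of all tested compounds plus 3 SD, computed per campaign excluding outliers beyond control limits, cut at about 13% in these data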
Target sequence (P49862 whole entry, looked up): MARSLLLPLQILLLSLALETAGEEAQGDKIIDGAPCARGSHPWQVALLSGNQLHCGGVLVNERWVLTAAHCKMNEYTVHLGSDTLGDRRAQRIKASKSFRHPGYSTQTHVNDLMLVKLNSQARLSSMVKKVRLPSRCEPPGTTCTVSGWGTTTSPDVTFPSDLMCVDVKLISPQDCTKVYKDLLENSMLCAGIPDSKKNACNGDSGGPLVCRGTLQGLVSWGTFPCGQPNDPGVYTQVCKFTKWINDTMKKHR
ADAM17 inh: inhibitors of human ADAM17; 370,000 compounds, 0.83% hits; AID 720648; inhibition, % at 6.95 µM; recombinant ADAM17, EDANS/DABCYL FRET peptide cleavage;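 active means inhibition above the mean of compounds lying between control limits plus 3 SD, set per campaign, cut at about 8.5% in these data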;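 further: 0% = DMSO-only wells as the low control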
rRNA inh HTS: inhibits bacterial ribosomal RNA function over humanized ribosomes. 350,000 compounds, 1.6% hits. E. coli WT GFP vs humanized-ribosome RFP mutants, fluorescence, 24 h; stronger effect = lower value; DMSO median 0, no signal -100. GFP signal change (wild-type ribosome), % (no concentration beside the values);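 active means significant combined selectivity score with lowered wild-type GFP, culture density cut under 30%, mutant RFP and density less affected; inactive means any of these conditions unmet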
ADAM10 inh: inhibitors of human ADAM10. inhibition, % at 7 µM. 370,000 compounds, 0.62% hits. recombinant ADAM10, EDANS/DABCYL FRET peptide cleavage, 3 h;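 active means inhibition above a per-campaign cutoff equal to the mean of compounds falling between control-based bounds plus 3 SD, cut at about 20% in these data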;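 further: 0% = DMSO wells while the 100% control is not disclosed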
FGF22 binding: binders of recombinant human FGF22 by thermal shift; Q9HCT0; SYPRO orange fluorescence; percent of sucrose octasulfate shift, DMSO zero; activity (Tm shift, normalised), % at 9.99 µM; 340,000 compounds, 1.5% hits;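 active means mean Tm shift, scaled 0 neutral to 100 positive control, at about 1.3% or above, every replicate too, limit read from the data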
Target sequence (Q9HCT0 whole entry, looked up): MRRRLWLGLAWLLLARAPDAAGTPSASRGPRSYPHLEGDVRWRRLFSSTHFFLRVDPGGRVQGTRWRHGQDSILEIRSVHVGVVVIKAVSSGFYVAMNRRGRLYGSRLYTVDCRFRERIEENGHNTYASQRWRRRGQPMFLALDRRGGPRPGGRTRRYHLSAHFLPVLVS
ADAM10 counter: counter-screen for ADAM17 exosite inhibitors: inhibitors of human ADAM10. shares compounds with ADAM17 inh. recombinant ADAM10, EDANS/DABCYL FRET peptide cleavage, 3 h. inhibition, % at 6.95 µM. 2,900 compounds, 47% hits. AID 743256;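 active means mean inhibition over the triplicate runs exceeds the activity threshold set in the earlier primary screen, cut at about 20% in these data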;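 further: 0% = DMSO wells and 100% = marimastat wells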
ADAM17 confirm: confirmation of inhibitors of human ADAM17; AID 743257; shares compounds with ADAM17 inh; recombinant ADAM17, EDANS/DABCYL QFRET peptide cleavage; 2,900 compounds, 65% hits; inhibition, % at 6.95 µM;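 active means mean inhibition across replicates above the hit cutoff set in the primary screen, cut at about 8.5% in these data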;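 further: 0% = DMSO wells and 100% = marimastat wells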
Active calls of the source: *. Most compounds without a hit are left out; they make up all but 3.8% or so of the library.

Screening Cc1cc2c3c([nH]c2cc1S(=O)(=O)N1CCC2(CC1)OCCO2)CC(C)(C)CC3=O returned proKLK7 act 0, ADAM17 inh -1, rRNA inh HTS -8, ADAM10 inh 3 and FGF22 binding 0.
Screening CCOc1c(OC(C)=O)ccc(/C=C/c2ccc3cccc(OC)c3n2)c1[N+](=O)[O-] returned proKLK7 act 0, ADAM17 inh 9.0*, rRNA inh HTS -20, ADAM10 inh 16, FGF22 binding 0, ADAM10 counter 24* and ADAM17 confirm 16*.
CCCCC(CC)C(=O)Oc1ccc(O)c(C(C)(C)C)c1 (centres undefined) was read as proKLK7 act 0, ADAM17 inh 12*, rRNA inh HTS -22*, ADAM10 inh 14, ADAM10 counter 16 and ADAM17 confirm 7.
Screening O=C(Nc1cccc(O)c1)c1ccc(S(=O)(=O)N2CCCCCC2)cc1 returned proKLK7 act 0, ADAM17 inh 10*, rRNA inh HTS -7, ADAM10 inh 10, FGF22 binding 0, ADAM10 counter 12 and ADAM17 confirm 7.
For CCN(CC)c1ccc(NC(=O)c2cc3c(OC)cccc3[nH]2)cc1 the results were proKLK7 act 1, ADAM17 inh 17*, rRNA inh HTS -4, ADAM10 inh 18, FGF22 binding 0, ADAM10 counter 6 and ADAM17 confirm 8.
`O=C(Cn1c(C(=O)NCC2CCCO2)cc2sccc21)c1ccccc1` (centres undefined) gave FGF22 binding 0.
Cc1cccc(NC(=O)Nc2ccccc2)n1 was read as proKLK7 act 0, ADAM17 inh 1, rRNA inh HTS -2, ADAM10 inh 2 and FGF22 binding 0.
For O=C(C1CC1)N1C[C@@H]2[C@H](c3ccccc31)[C@H](CO)N2S(=O)(=O)c1ccccc1 the results were rRNA inh HTS 0.
O=C(Nc1ccc(N2CCN(C(=O)c3cccs3)CC2)c(Cl)c1)c1ccco1 was read as proKLK7 act 1, ADAM17 inh 9.0*, rRNA inh HTS -1, ADAM10 inh 3, ADAM10 counter 5 and ADAM17 confirm 9.
`CN(C)S(=O)(=O)Oc1cccc(C(=O)Nc2ccc(Cl)c(Cl)c2)c1` gave proKLK7 act 0, ADAM17 inh 9.2*, ADAM10 inh 1, ADAM10 counter 35* and ADAM17 confirm 20*.
Screening C[C@H](CO)N1C[C@H](C)[C@@H](CN(C)C(=O)Nc2ccc(F)cc2)Oc2ccc(NC(=O)CCN3CCOCC3)cc2C1=O returned rRNA inh HTS 4 and FGF22 binding 0.
For CNC[C@H]1Oc2c(NC(=O)Nc3ccc(C(F)(F)F)cc3)cccc2C(=O)N([C@@H](C)CO)C[C@H]1C the results were rRNA inh HTS -58 and FGF22 binding 0.
C=CC(COCc1ccccc1)N(C(=O)OC(C)(C)C)S(=O)(=O)c1ccccc1Br (centres undefined) was read as proKLK7 act 0, ADAM17 inh 2, rRNA inh HTS 2, ADAM10 inh 5 and FGF22 binding 0.
`COc1cccc(NC(=O)N(C)C[C@H]2Oc3cc(-c4ccccc4OC)ccc3S(=O)(=O)N([C@H](C)CO)C[C@H]2C)c1` gave rRNA inh HTS -6 and FGF22 binding 1.
CCOC(=O)N1CCN(C(=O)C[C@H]2C[C@@]3(C(=O)OC)C(=C[C@H](C(C)(C)C)O[C@@H]3C)N(CCC3=CCCCC3)C2=O)CC1 was read as proKLK7 act 1, ADAM17 inh 10*, rRNA inh HTS 3, ADAM10 inh 11, FGF22 binding 0, ADAM10 counter 10 and ADAM17 confirm 7.
